# Experimental data as given in article PMC6212790, “How bacterial xenogeneic silencer rok distinguishes foreign from self DNA in its resident genome”.
# The full ranking holds about 33,000 sequences; the median of “e-score” is about -0.038, and the highest 2% start at about 0.33. Many of the other results were omitted from the sample, so the highest values are more common in it than they were.
# Target: T1, GST-Rok-C97-191 (Bacillus subtilis subsp. subtilis str. …, UniProt O34857 97-191)
# T1 sequence: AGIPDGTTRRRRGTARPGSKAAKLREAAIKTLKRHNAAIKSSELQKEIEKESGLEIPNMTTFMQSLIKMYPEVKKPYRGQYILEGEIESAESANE
# Experiment: protein binding microarray; Rok is a gene silencer of Bacillus subtilis; high values mean tight binding
# Conditions: protein: recombinant; tags: GST (pTH5325, pDEST15-Magic modified); dsDNA, one strand shown
# Procedure, shortened: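 Each has a 25-mer constant primer and a 35-mer variable part from a de Bruijn sequence of order 10, covering every non-palindromic 8-mer at least 32 times (palindromic 16). Preference for each 8-mer is given as a rank-based, unitless enrichment score (E-score). Its range runs from 0.5 (most favored) to −0.5 (most disfavored).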
row,Sequence,binding signal
1,CTATATTC,0.274 E-score
2,AGGAGAAA,0.073 E-score
3,ATAGTTGG,0.00189 E-score
4,AACATCTT,0.0861 E-score
5,CGCTAGTC,-0.137 E-score
6,ATCTGTAC,0.0594 E-score
7,ATTATCTG,0.203 E-score
8,GTAATTAC,0.43 E-score
9,ACTAAATC,0.35 E-score
10,CCAGTGAC,-0.156 E-score
11,TATATTAA,0.387 E-score
12,ATTCTACC,0.467 E-score
13,AAGTAGTC,0.226 E-score
14,TTACTAAA,0.335 E-score
15,ATATTGTG,0.214 E-score
16,GCTACTAC,0.264 E-score
17,AGCTAGGA,-0.00935 E-score
18,AACTAATT,0.344 E-score
19,GTACGTAA,0.0489 E-score
20,GACTATCA,-0.147 E-score
21,CTTCCTCA,-0.0806 E-score
22,CATGTACC,0.227 E-score
23,ATGGTAAA,0.23 E-score
24,CAATTACC,0.0477 E-score
25,ATATAGGG,-0.00212 E-score

row,Sequence,binding signal
1,CTTTCTAA,0.1 E-score
2,ACAGATTA,0.0434 E-score
3,GAGGTAGA,0.334 E-score
4,TAAAAAAA,0.328 E-score
5,ATAATGTC,0.112 E-score
6,GTACATAA,0.328 E-score
7,CAAAAGGG,-0.177 E-score
8,ATAATTTC,0.36 E-score
9,AATATAAG,0.26 E-score
10,GTTATGTA,0.292 E-score
11,ACTAGTCT,0.215 E-score
12,CTTATTAC,0.332 E-score
13,AACCGCGA,-0.00712 E-score
14,CCACTATA,0.219 E-score
15,AGAGTACT,0.169 E-score
16,TACGCAGA,-0.138 E-score
17,AAATCTAA,0.202 E-score
18,AACTACCC,0.338 E-score
19,ACTAGCAT,0.142 E-score
20,CGAAAATA,0.204 E-score
21,AAAGGTCA,-0.146 E-score
22,ATATGGTA,0.331 E-score
23,CTATTACC,0.312 E-score
24,GTACGCCA,-0.0805 E-score
25,ACTAATTA,0.444 E-score

row,Sequence,binding signal
1,ACGGACCA,-0.109 E-score
2,ACTAAAAC,0.26 E-score
3,CTATATAG,0.413 E-score
4,ACTATTGC,0.313 E-score
5,AGCGCCCC,-0.198 E-score
6,ACTCGTAC,0.0277 E-score
7,GAAATATA,0.305 E-score
8,CGCGGTAG,0.00539 E-score
9,CATAAAGC,-0.119 E-score
10,ATAGATAA,0.325 E-score
11,GAAGGCTA,-0.0559 E-score
12,ACGCGCTC,-0.0411 E-score
13,GGCTACTA,0.0153 E-score
14,CTATGGTA,0.211 E-score
15,ATAGTAAT,0.396 E-score
16,AGTACTTA,0.355 E-score
17,ATATGTAA,0.28 E-score
18,CCGAAAAC,0.168 E-score
19,CAACTAGA,0.255 E-score
20,AGCTCGTC,-0.149 E-score
21,ATTCTAGC,0.249 E-score
22,CGATATTA,0.286 E-score
23,ACTACTCA,0.265 E-score
24,CAAAACTA,0.401 E-score
25,CAAGTAGA,0.303 E-score

row,Sequence,binding signal
1,ATAATACG,0.344 E-score
2,CATATTAA,0.194 E-score
3,CCAAGTTC,-0.0242 E-score
4,CAACTACA,0.234 E-score
5,AGGTAGAG,0.118 E-score
6,AAGTAGTG,0.211 E-score
7,GGTAGTTA,0.4 E-score
8,CGGCTAAC,0.00729 E-score
9,TATATAGA,0.397 E-score
10,CATAACGC,0.0154 E-score
11,TAACTCCA,0.0761 E-score
12,CATTACTA,0.32 E-score
13,CATGCCCC,-0.186 E-score
14,ACTAGATA,0.403 E-score
15,TAAAGATA,0.27 E-score
16,AGCCAATA,-0.0503 E-score
17,TATCAATA,0.331 E-score
18,ATGGTAGC,0.35 E-score
19,CACTAAAA,0.299 E-score
20,GCTAGAAA,0.314 E-score
21,GCATCCGC,-0.147 E-score
22,ATATCTAG,0.284 E-score
23,AACCTAGA,0.13 E-score
24,ATAGTTAC,0.254 E-score
25,AGCGTAAG,-0.0539 E-score

row,Sequence,binding signal
1,CCTAGTAG,0.25 E-score
2,TGGTCTAA,0.0359 E-score
3,CATAGAAA,0.105 E-score
4,TAGTAGCA,0.316 E-score
5,CCAGGTAG,0.0315 E-score
6,CTTATGTA,0.0579 E-score
7,GTCAGAAA,0.0136 E-score
8,ATGTAGAA,0.38 E-score
9,CGGAGAAC,0.0827 E-score
10,AAGTATGA,0.179 E-score
11,ACCTACTA,0.343 E-score
12,AAAAGAGA,0.147 E-score
13,ATGGTGAA,0.0706 E-score
14,ATTACCTA,0.337 E-score
15,ACTCATCG,0.0111 E-score
16,GGACGTCC,-0.0863 E-score
17,GATAGAGA,0.104 E-score
18,CTACCATC,0.421 E-score
19,CTCCACTA,0.107 E-score
20,ACAGTAGT,0.258 E-score
21,ATATTAAC,0.296 E-score
22,AATCCATG,-0.019 E-score
23,CAGCTCGG,-0.0345 E-score
24,ATATAAAG,0.135 E-score
25,AAATTTTC,0.182 E-score

row,Sequence,binding signal
1,CGAGCCTA,-0.0633 E-score
2,CAGTAGAG,0.0442 E-score
3,CGGCGGTA,0.123 E-score
4,AGTAGTAG,0.385 E-score
5,GAGGAACA,-0.114 E-score
6,TGGTAAAA,0.337 E-score
7,TGAAAGCA,0.0344 E-score
8,GGAGTTTA,0.0723 E-score
9,CTATTAAA,0.0376 E-score
10,AGACCTGG,-0.167 E-score
11,AACTACTA,0.465 E-score
12,TGACTAAA,0.0396 E-score
13,TCAAGGAA,-0.0876 E-score
14,ACTTGTTC,0.195 E-score
15,ATGTCCAC,-0.0386 E-score
16,AATCCGAA,0.0539 E-score
17,AGTATAAA,0.289 E-score
18,CTAATGTA,0.185 E-score
19,AGTCTTGC,0.0754 E-score
20,AGATATCA,0.0773 E-score
21,CTCTATCA,0.0167 E-score
22,AGTAGCTC,0.14 E-score
23,CTAGTACA,0.265 E-score
24,TAAAAGGA,-0.0824 E-score
25,CAAAATAG,0.333 E-score

row,Sequence,binding signal
1,TTACATAA,0.288 E-score
2,CCGCAAGA,-0.109 E-score
3,TTACGTAA,0.261 E-score
4,CACTAGTA,0.253 E-score
5,AAGAAGTG,0.201 E-score
6,AACTACCA,0.433 E-score
7,AGCTACCA,0.35 E-score
8,TACTAGAA,0.348 E-score
9,TTACTGAA,0.144 E-score
10,GGAGAAAC,-0.116 E-score
11,ATTGGTAA,0.258 E-score
12,GATATAAC,0.297 E-score
13,ATAAAATG,0.246 E-score
14,TATATACA,0.402 E-score
15,ATGCGGCG,-0.186 E-score
16,TCCATTCA,-0.131 E-score
17,ATTACCTC,0.136 E-score
18,CTTGTATA,0.18 E-score
19,AAACGTTA,0.0818 E-score
20,ACGTGGGG,-0.173 E-score
21,AGAAGCTC,-0.0476 E-score
22,GTGTATTA,0.11 E-score
23,CATAGCTA,0.304 E-score
